Assay [1] can be described thus: qHTS for Inhibitors of Ubiquitin-specific Protease USP2a Using CHOP2 as the Reporter: K633 Counterscreen (AID 652168). Further: series mostly up to about 57 µM. The procedure, abridged:
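Detection-system control: fluorescence of K48-linked DiUb-4IQF substrate (100 nM as added) tracked over time, Ex 525/Em 598, with pinned compounds and no enzyme, in pH 8 Tris buffer containing beta-mercaptoethanol and 0.05% Chaps.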

A short description of assay [2]: qHTS for Inhibitors of Ubiquitin-specific Protease USP2a Using CHOP2 as the Reporter: Cytotox Assay (AID 652170). Further: nearly all actives have a fitted effect of over 70% in size. Further: potency means the concentration at half of the fitted maximal effect. The procedure, abridged:
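Cytotoxicity read as ATP luminescence (CellTiter-Glo) after 72 hr compound treatment at 37 deg C. Cells: HCT116, 600/well in DMEM plus 10% FBS. Normalization between DMSO-treated cells and cell-free wells.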

For assay [3], the target named is Ubiquitin carboxyl-terminal hydrolase 2 (Homo sapiens) (UniProt O75604). The assay is described as follows: qHTS for Inhibitors of Ubiquitin-specific Protease USP2a Using CHOP2 as the Reporter: K484 Substrate (AID 652173).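 Further: cleavage of internally quenched K48 di-ubiquitin substrate measured as rising fluorescence over time; potency means the concentration at half of the fitted maximal effect; nearly all actives have a fitted effect of over 70% in size.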 The procedure, abridged:
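Kinetic fluorescence (Ex 525/Em 598) tracked cleavage of an internally quenched K48 di-ubiquitin substrate, added as a 100 nM solution. The enzyme was added as a 5 nM USP2 solution before compound pinning, with no-enzyme controls. Buffer: Tris pH 8, beta-mercaptoethanol, CHAPS.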

“And” between values parts separate entries of the source, which are not always exact repeats. Equal values may be shown once. Records with an inconclusive call do not appear. Entries that show only a call come without a potency. The source made the active and inactive calls. The call rests on the fitted dose curve; in most records, active means well fitted curve in the direction sought with a large enough effect; inconclusive means small, poorly fitted or top-dose-only effect, or another doubt; inactive means no such curve, though single readings can be large; an effect the other way counts as inactive or inconclusive.

Chain of Ubiquitin carboxyl-terminal hydrolase 2 (Homo sapiens) (O75604 whole entry, looked up): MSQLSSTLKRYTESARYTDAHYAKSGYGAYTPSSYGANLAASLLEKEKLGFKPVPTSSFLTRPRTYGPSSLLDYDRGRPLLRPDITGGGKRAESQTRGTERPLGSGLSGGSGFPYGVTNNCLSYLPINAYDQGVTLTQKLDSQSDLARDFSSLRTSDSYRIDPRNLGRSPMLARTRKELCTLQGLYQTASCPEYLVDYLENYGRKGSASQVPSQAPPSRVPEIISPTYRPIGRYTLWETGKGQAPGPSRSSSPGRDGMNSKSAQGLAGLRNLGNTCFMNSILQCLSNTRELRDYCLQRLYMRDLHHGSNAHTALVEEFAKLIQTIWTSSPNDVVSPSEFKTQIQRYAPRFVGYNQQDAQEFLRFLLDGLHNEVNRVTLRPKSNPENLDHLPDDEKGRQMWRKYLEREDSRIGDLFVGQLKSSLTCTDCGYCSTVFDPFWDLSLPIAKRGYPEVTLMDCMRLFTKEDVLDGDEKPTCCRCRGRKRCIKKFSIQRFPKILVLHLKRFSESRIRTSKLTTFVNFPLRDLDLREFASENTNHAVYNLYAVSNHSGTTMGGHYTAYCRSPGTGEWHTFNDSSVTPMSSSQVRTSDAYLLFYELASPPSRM

Regarding `Cc1ccc(S(=O)(=O)Nc2cc([N+](=O)[O-])ccc2C(=O)Nc2nc(-c3ccccc3)cs2)cc1`, the result in assay [1] was inactive. For the same molecule, the results for the Potency in assay [2] and in assay [3] were 5.26 µM (active) and 0.968 µM (active), respectively.

`Cc1ccc(S(=O)(=O)Nc2cnccc2C(=O)Nc2nc(-c3ccc(Cl)cc3)cs2)cc1`: the result in assay [1] was inactive. Moreover, the Potency is 23.5 µM (active) in assay [2] and 2.17 µM (active) in assay [3].

On to `CC(C)Cc1ccc(-c2csc(Nc3ccc(S(=O)(=O)Nc4nccs4)cc3)n2)cc1`, for which, in assay [1], the call was inactive. In assay [2], the Potency result was “inactive”. In addition, the Potency in assay [3] was 5.44 µM (active).

Take `Cc1ccc(S(=O)(=O)Nc2cnccc2C(=O)NCCc2ccccc2)cc1`: in assay [1], the molecule was classed as inactive. Besides, in assay [2], the Potency entry was “inactive”.

For `Cc1ccc(S(=O)(=O)Nc2cnccc2C(=O)Nc2ccc(-c3nn[nH]n3)cc2)cc1`, the molecule was called inactive in assay [1]. Also, the Potency entry in assay [2] was “inactive”. Also, the Potency in assay [3] is 8.63 µM (active).

For the molecule `COc1cccc(S(=O)(=O)Nc2cnccc2C(=O)Nc2nc(-c3ccccc3)cs2)c1`, in assay [1], the outcome was inactive. In assay [2], the Potency is 23.5 µM (active).

For `Cc1ccc(S(=O)(=O)Nc2cnccc2C(=O)Nc2nc(-c3ccccc3)cs2)cc1`, in assay [1], the call was inactive. Further, the Potency in assay [2] was 18.7 µM (active); in assay [3], 2.17 µM (active) and 1.72 µM (active).

For `Cc1ccc(S(=O)(=O)Nc2cnccc2C(=O)Nc2nc(C(=O)O)cs2)cc1`, the call in assay [1] was inactive. In addition, the Potency entry in assay [2] is “inactive”.

For `O=S(=O)(Nc1nccs1)c1ccc(Nc2nc(-c3ccc(Cl)c(Cl)c3)cs2)cc1`, the outcome in assay [1] was inactive. For the same molecule, the Potency result in assay [2] is “inactive”. Moreover, the Potency in assay [3] is 27.3 µM (active).

As to `O=C(Nc1nc(-c2ccccc2)cs1)c1ccncc1NS(=O)(=O)c1ccccc1Cl`, the call in assay [1] was inactive. Also, the Potency result in assay [2] is “inactive”. Also, in assay [3], the Potency is 1.53 µM (active).

As for `Cn1cnc(S(=O)(=O)Nc2cnccc2C(=O)Nc2nc(-c3ccccc3)cs2)c1`, in assay [1], the result was inactive. Besides, in assay [2], the Potency entry was “inactive”. For the same molecule, in assay [3], the Potency was 19.3 µM (active).

As to `O=C(Nc1nc(-c2ccccc2)cs1)c1ccncc1NS(=O)(=O)c1ccc2c(c1)CCC2`, in assay [1], the call was inactive. Also, in assay [3], the Potency is 1.93 µM (active).

The values are drawn from PubChem BioAssay (NCATS).
